# Laboratory results taken from ChEMBL document CHEMBL2218924, “A broad activity screen in support of a chemogenomic map for kinase signalling research and drug discovery” (Biochem J, 2013).
# Target: Serine/threonine-protein kinase PAK 2 (Homo sapiens) (UniProt Q13177)
# Settings: at 1 µM
# Sequence of Serine/threonine-protein kinase PAK 2 (Homo sapiens) (Q13177 whole entry): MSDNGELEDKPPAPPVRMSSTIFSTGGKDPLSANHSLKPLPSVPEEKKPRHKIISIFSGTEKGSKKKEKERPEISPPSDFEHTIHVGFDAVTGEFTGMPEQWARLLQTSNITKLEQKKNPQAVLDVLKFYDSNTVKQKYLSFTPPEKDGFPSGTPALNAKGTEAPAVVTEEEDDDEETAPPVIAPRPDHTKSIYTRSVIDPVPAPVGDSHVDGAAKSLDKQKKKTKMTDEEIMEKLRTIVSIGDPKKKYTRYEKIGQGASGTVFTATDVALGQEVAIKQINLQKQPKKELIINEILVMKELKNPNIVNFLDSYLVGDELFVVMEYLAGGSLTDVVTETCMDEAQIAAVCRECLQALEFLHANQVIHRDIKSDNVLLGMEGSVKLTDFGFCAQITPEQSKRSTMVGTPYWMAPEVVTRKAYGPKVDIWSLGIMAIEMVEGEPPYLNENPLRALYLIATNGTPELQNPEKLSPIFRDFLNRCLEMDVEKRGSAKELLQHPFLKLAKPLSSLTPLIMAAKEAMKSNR
row,Compound,residual activity
1,Nc1nc(Nc2ccc(S(N)(=O)=O)cc2)nn1C(=O)c1c(F)cccc1F,118%
2,O=C1Nc2ccc(Cl)cc2/C1=C/c1cc(Cl)c(O)c(Cl)c1,97%
3,Cn1sc(=O)n(Cc2ccccc2)c1=O,97%
4,O=C1C(Cl)=C(N2C(=O)CCC2=O)C(=O)c2ccccc21,101%
5,CSc1nc(-c2ccc(F)cc2)c(-c2ccnc(NC(C)c3ccccc3)c2)[nH]1 (configuration not stated),100%
6,CCCCc1c(-c2ccc(OC)cc2)[nH]c2nccnc12,112%
7,O=C(CCCc1ccc(-c2ccccc2F)cc1)Nc1ccc(O)cc1,106%
8,O=C1NC(=O)C(c2cn(CCCO)c3ncccc23)=C1c1cnccn1,89%
9,N#C/C(=C\c1ccc(O)c(O)c1)C(=O)NCc1ccccc1,103%
10,O=C1NC(=O)C(c2cn(CCCn3ccnc3)c3ccccc23)=C1Nc1ccccc1,107%
11,O=C(c1cc2cc(O)ccc2[nH]1)c1cc2cc(O)ccc2[nH]1,100%

# Target: Serine/threonine-protein kinase PAK 2 (Homo sapiens) (UniProt Q13177)
# Settings: at 10 µM
row,Compound,residual activity
1,O=C1Nc2ccc(Cl)cc2/C1=C/c1cc(Cl)c(O)c(Cl)c1,75%
2,Cn1sc(=O)n(Cc2ccccc2)c1=O,91%
3,O=C1C(Cl)=C(N2C(=O)CCC2=O)C(=O)c2ccccc21,98%
4,CSc1nc(-c2ccc(F)cc2)c(-c2ccnc(NC(C)c3ccccc3)c2)[nH]1 (configuration not stated),87%
5,CCCCc1c(-c2ccc(OC)cc2)[nH]c2nccnc12,103%
6,CN([C@@H](Cc1ccc(OS(=O)(=O)c2cccc3cnccc23)cc1)C(=O)N1CCN(c2ccccc2)CC1)S(=O)(=O)c1cccc2cnccc12,98%
7,O=C1NC(=O)C(c2cn(CCCO)c3ncccc23)=C1c1cnccn1,99%
8,N#C/C(=C\c1ccc(O)c(O)c1)C(=O)NCc1ccccc1,85%
9,CC(C)N(CCC(=O)c1ccc2ccccc2c1)Cc1ccccc1,81%
10,O=C1NC(=O)C(c2cn(CCCn3ccnc3)c3ccccc23)=C1Nc1ccccc1,67%
11,O=C(c1cc2cc(O)ccc2[nH]1)c1cc2cc(O)ccc2[nH]1,83%
